High-throughput results: PubChem BioAssay, several laboratories
Exocytosis inh: lytic granule exocytosis inhibition; AID 651702; 0.66% of 360,000 active; inhibition, % at 10 µM; TALL-104 LAMP-1 surface exposure, flow cytometry; cells stimulated with thapsigargin and PMA;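 active = inhibition above about 55%, limit read from the data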
PP1 counter: counter-screen for PP5 inhibitors: inhibitors of human PP1-alpha; P62136; purified PP1alpha, OMFP fluorescence; inhibition, % at 6.7 µM; 0.9% of 320,000 active; AID 2235;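 active = inhibition above the mean inhibition of all tested compounds plus 3 SD, computed separately for each screening campaign, cut at about 15% in these data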
NadD block: NadD (S. aureus) enzyme inhibition | purified NadD enzyme, colorimetric absorbance read-out | inhibition, % at 20 µM | 0.78% of 360,000 active | AID 602399; in the data active = inhibition above about 26%
Beta2AR agonist: activates human beta-2 adrenergic receptor causing internalization; P07550; Am2.2-beta2AR cells, FAP receptor internalization, flow cytometry; response, % (test concentration not listed); 0.43% of 340,000 active; AID 504454;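 active = response above a set limit, near 3 SD of response in nonfluorescent compounds, cut at about 42% in these data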
Target sequence (P07550 whole entry, looked up): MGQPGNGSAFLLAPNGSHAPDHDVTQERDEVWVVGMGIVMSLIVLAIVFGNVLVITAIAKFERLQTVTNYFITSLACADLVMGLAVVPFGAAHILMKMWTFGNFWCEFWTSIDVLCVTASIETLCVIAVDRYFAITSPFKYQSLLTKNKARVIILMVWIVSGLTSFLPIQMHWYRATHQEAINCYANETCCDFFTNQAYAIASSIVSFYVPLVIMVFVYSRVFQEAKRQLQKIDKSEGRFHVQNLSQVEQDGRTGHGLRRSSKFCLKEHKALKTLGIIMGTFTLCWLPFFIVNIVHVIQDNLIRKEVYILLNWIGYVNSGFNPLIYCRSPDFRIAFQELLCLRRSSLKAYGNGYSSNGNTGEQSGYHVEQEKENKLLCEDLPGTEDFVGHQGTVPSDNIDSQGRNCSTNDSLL
GRK2 aptamer HTS: blocks RNA aptamer binding to human GRK2; P25098; bead flow cytometry, FAM-aptamer displacement from GRK2; inhibition of aptamer binding, % at 10 µM; 0.59% of 330,000 active; AID 488847;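 active = inhibition of aptamer binding above 40%, roughly 3 SD of noise, on plates passing a quality check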;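 note: median bead fluorescence of bound FAM aptamer so fluorescent compounds give negative values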
PP1 confirm: confirmation of human PP1 phosphatase inhibitors; shares compounds with PP1 counter; purified PP1alpha, OMFP substrate fluorescence; inhibition, % at 6.7 µM; 52% of 1,900 active;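 active = mean PP1 inhibition above a set limit taken from the earlier primary screen, cut at about 15% in these data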
PP5 inh counter: counter-screen for PP1 inhibitors: human PP5 phosphatase inhibition. shares compounds with PP1 counter. purified PP5c, OMFP fluorescence. inhibition, % at 6.7 µM. 4% of 1,900 active;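 active = mean PP5 inhibition over triplicate wells above about 9.5% taken from the earlier PP1 screen, limit read from the data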
Numbers stand for hits; . = inactive; / = no result given. In the library only some 2.9% were active in any assay of this set; here they are far more common.

SMILES	Exocytosis inh	PP1 counter	NadD block	Beta2AR agonist	GRK2 aptamer HTS	PP1 confirm	PP5 inh counter
CCOC(=O)C1CCCN(C(=O)c2ccc(Cl)cc2)C1 (configuration not stated)	.	.	.	.	.	/	/
COc1ccc(CN2C(=O)C(CC(C)C)Nc3ncnc(N4CCN(c5ccccc5)CC4)c32)cc1 (configuration not stated)	.	.	.	.	.	/	/
CC(C)(C)c1ccc(C(=O)Nc2ncn[nH]2)cc1	.	26	.	.	.	.	.
CNc1ccc(/C=C(\CCC(=O)O)c2nc3ccccc3s2)cc1[N+](=O)[O-]	.	32	.	.	.	24	.
O=C(Nc1nnc(-c2ccccc2Cl)o1)c1nc2ccccc2s1	.	40.3	.	.	.	31.3	.
CCC1(c2ccc(F)cc2)NC(=O)N(CC(=O)Nc2cc(C)on2)C1=O (configuration not stated)	.	.	.	.	.	/	/
CCN(CC)c1ccc(/C=N/NC(=O)Cc2nnc(NC(=O)Nc3ccccc3)s2)cc1	.	20	48	.	.	25	.
CCOC(=O)N1CCN=C1SCc1ccc(C(F)(F)F)cc1	.	.	.	.	.	/	/
CCCCOC(=O)c1ccc(NC(=O)c2ccccc2OC)cc1	.	64	.	.	.	.	.
CC(O)CN=c1cc(-c2ccccc2)oc2ccc(Cl)cc12 (configuration not stated)	.	.	.	.	.	/	/
CCNC(=O)CSC1=N/C(=C\c2ccc(O)c(OCC)c2)C(=O)N1c1ccc(OC(F)F)cc1	.	18	.	.	.	19	.
CCOc1cc(/C=N/Nc2cc(C)nc(-n3nc(C)cc3C)n2)ccc1O	.	23	.	.	.	22	.
O=C1OC(=O)C2C3CCC(O3)C12 (configuration not stated)	/	74.9	/	/	.	46.2	51.0
Cc1ccc(NC(=O)COC(=O)[C@H](C)NC(N)=O)c(C)c1	.	.	.	.	.	/	/
COc1ccccc1C(=O)NCCC(=O)NNC(=O)Cn1ccc(C(F)(F)F)n1	.	.	.	.	.	/	/
O=C(Nc1ccc(N2CCCCC2)cc1)c1ccc([N+](=O)[O-])o1	.	.	.	.	.	/	/
Cc1cccc(NC(=O)CNC(=O)c2sc3ccccc3c2Cl)n1	.	22	.	.	.	.	.
N#Cc1c(N2CCN(C(=O)c3ccccc3Cl)CC2)nc(-c2ccccc2)c2c1CCCC2	.	.	.	.	.	/	/
Cc1ccc(-n2nnc(-c3ccnc4ccccc34)n2)cc1	.	.	.	.	.	/	/
Cc1nc2ccc([N+](=O)[O-])cc2nc1C	.	.	.	.	.	/	/
Cc1cccc(NC(=O)CN2C(=O)N/C(=C\c3ccc(N4CCOCC4)cc3)C2=O)c1	.	19.8	.	.	.	25.4	.
O=c1cc(-c2ccccc2)cc(-c2ccccc2)n1CCCO	.	19	.	.	.	.	.
Cc1cc(C)cc(OCC(=O)Nc2ccc(N3CCCC3)cc2)c1	.	19.4	56.5	.	.	.	.
CCOC(=O)C1CCCN(c2nc3ccccc3nc2C(C#N)C(=O)OCC)C1 (configuration not stated)	.	21	.	.	.	.	.
O=c1cc(-c2ccco2)nc(SCc2cccc(Cl)c2)[nH]1	.	18	.	.	.	.	.
SMILES	Exocytosis inh	PP1 counter	NadD block	Beta2AR agonist	GRK2 aptamer HTS	PP1 confirm	PP5 inh counter
COC(=O)c1ccc(NC(=O)c2ccc3c(c2)NC(=O)C2CCCN32)cc1 (configuration not stated)	/	34	/	/	.	27	.
COc1ccc(C2=CC(=O)N(Nc3ccccc3)C2=O)cc1	.	.	.	/	.	/	/
COc1ccccc1-c1nnc(NC(=O)c2ccc(S(=O)(=O)N(C)Cc3ccccc3)cc2)o1	/	21	/	/	.	31	.
Cc1c(C(=O)N2CCOCC2)oc2ccc(S(=O)(=O)N3CCCC3)cc12	.	.	.	.	.	/	/
O=C(Cc1cccs1)NC1(C(=O)NC2CCCC2)CCCCC1	.	.	.	.	.	/	/
O=C(NC(C(=O)N/N=C/c1cc([N+](=O)[O-])ccc1O)c1n[nH]c(=O)c2ccccc12)c1ccccc1 (configuration not stated)	.	27	.	.	.	18	.
C=CCc1cccc2cc(C(=O)Nc3ccc(F)cc3)c(=O)oc12	.	.	.	.	.	/	/
